Holding throughout (assay): PBM binding z-score (relative to random genomic background probes); higher = stronger binding; sequences stand for … in GC…GCGATTGACAGCGTAGAATGAAGG
Assay [1] has as its system PPARg:RXRa DBDmut IVT, anti-RXR (DBD mutation: RXRa K156A/R161A, NR concentration 270 nM, RXRa partner concentration 90 nM). The method in brief: (§1)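 Probes were double-stranded and carried 34-nt variable regions with direct-repeat seeds, single-nucleotide variants, half-site ablations and random human genomic background sequences, printed on custom Agilent 4×180K protein-binding microarrays. Arrays were incubated 1 h with ligand-free nuclear receptor dimers in PBS pH 7.4, 2% milk, 0.02% Triton X-100, 1 mM DTT, 0.2 mg/mL BSA and 0.4 mg/ml salmon testes DNA. Antibodies against each partner (one per run) detected binding, and scanned fluorescence was regression-normalized. Binding z-scores use the random background probes as reference.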

Assay [2] concerns PPARg:RXRa IVT, anti-PPARg (NR concentration 270 nM, RXRa partner concentration 90 nM). The method, boiled down:
as §1

Assay [3] deals with PPARg DBDmut:RXRa IVT, anti-PPARg (DBD mutation: PPARg1 K132A/R137A, NR concentration 270 nM, RXRa partner concentration 90 nM). The method in brief: as §1
For assay [4], the system named is PPARg DBDmut IVT, anti-PPARg (DBD mutation: PPARg1 K132A/R137A, NR concentration 270 nM). The method, boiled down: as §1
Assay [5] deals with PPARg homodimer (NR concentration 180 nM). The method in brief: as §1
Assay [6] deals with PXR:RXRa (NR concentration 270 nM, RXRa partner concentration 90 nM). The method, boiled down: as §1
The subject of assay [7] is PXR homodimer (NR concentration 270 nM). The method in brief: as §1
Assay [8] deals with RARa:RXR (NR concentration 270 nM, RXRa partner concentration 90 nM). The method, boiled down: as §1
In assay [9] the test system is RARa homodimer (NR concentration 270 nM). The method in brief: as §1
The subject of assay [10] is RARb:RXRa (NR concentration 270 nM, RXRa partner concentration 90 nM). The method in brief:
as §1

For assay [11], the system named is RARb homodimer (NR concentration 270 nM). The method, boiled down:
as §1

Assay [12] deals with RARg:RXRa (NR concentration 270 nM, RXRa partner concentration 90 nM). The method, boiled down:
as §1

The subject of assay [13] is RARg homodimer (NR concentration 270 nM). The method, boiled down: as §1
Assay [14] concerns RXRa DBDmut IVT, anti-RXR (DBD mutation: RXRa K156A/R161A, NR concentration 90 nM). The method in brief: as §1
In assay [15] the test system is RXRa homodimer (NR concentration 180 nM). The method, boiled down:
as §1

In assay [16] the test system is THRa:RXRa (NR concentration 90 nM, RXRa partner concentration 90 nM). The method, boiled down:
as §1

Assay [17] concerns THRa homodimer (NR concentration 90 nM). The method, boiled down:
as §1

The test system of assay [18] is VDR homodimer (NR concentration 270 nM). The method, boiled down:
as §1

On to TCTAGCAGGCCAGAGGGGCACTCAAGAGGTACGG, for which the PBM binding z-score is 0.959 in assay [1]; -0.0435 in [2]; -0.531 in [3]; -0.834 in assay [4]; -0.877 in [5]; -0.511 in assay [6]. Also, the PBM binding z-score was -0.673 in [7]; -0.329 in [8]; -0.905 in [9]; 0.329 in assay [10]; 0.611 in [11]; 0.104 in assay [12]. For the same sequence, the PBM binding z-score in [13] was 0.165; in [14] it was -0.0321; in assay [15] it was 0.357; in assay [16], -0.399; in assay [17], -0.898; in assay [18], -0.703.
For the sequence GCTAGGAGGACAAGGTCAGAGCTTTGTCCGTAGA, the PBM binding z-score in assay [1] is 1.13; in assay [2] it was 1.17; in assay [3], -0.92; in assay [4] it was -1.52; in assay [5] it was 0.32; in [6], 1.57. For the same sequence, the PBM binding z-score was -0.305 in assay [7]; 1.89 in assay [8]; -1.07 in [9]; 3.41 in assay [10]; 3.1 in assay [11]; 3 in assay [12]. Moreover, the PBM binding z-score in [13] was determined as 3.49; in assay [14], 0.861; in [15], 2.29; in [16], 2.83; in assay [17], 1.21; in [18], 0.639.
Turning to TCGAGTAGGTTACCAATGTGGCATTCAGCTTTCT, the PBM binding z-score was 3.64 in assay [1]; 2.82 in [2]; -0.0688 in [3]; -0.478 in [4]; -0.26 in assay [5]; 0.165 in assay [6]. Also, the PBM binding z-score is -0.485 in assay [7]; 0.147 in [8]; -1.11 in assay [9]; 0.736 in [10]; -0.0137 in assay [11]; 0.035 in [12]. For the same sequence, the PBM binding z-score in [13] was 0.256; in [14], 0.471; in assay [15], 0.375; in [16], 0.00485; in [17], -0.499; in assay [18] it was -0.622.
TCACATAGGTAAAGGTGAAAGTCGAACGATATGA: the PBM binding z-score in assay [1] came out at 2.47; in [2], 2.45; in assay [3], 0.764; in [4], 0.579; in assay [5], 1.1; in assay [6], 1.19. In addition, the PBM binding z-score in assay [7] was determined as 0.504; in assay [8], 1.75; in assay [9] it was 1.33; in assay [10], 2.05; in assay [11], 1.65; in assay [12] it was 1.65. In addition, the PBM binding z-score in assay [13] is 1.26; in [14] it was 1.26; in [15], 2.34; in [16], 1.44; in [17], -0.0581; in assay [18], -0.223.
Take CCTAGCAGCCCAGGGTCACTCAAGCATTTCGCTT: the PBM binding z-score in assay [1] is -0.614; in assay [2], 0.169; in [3], -1.11; in assay [4], -1.49; in assay [5], 1.2; in [6], 2.56. Further, the PBM binding z-score in assay [7] is 0.192; in assay [8], 3.27; in assay [9], 0.00809; in [10] it was 2.4; in assay [11], 2.69; in [12], 2.9. Moreover, the PBM binding z-score in [13] came to 2.45; in assay [14], 0.289; in assay [15], 3.38; in assay [16], 2.77; in [17], 1.13; in assay [18], 1.33.
For CCTACTGGGCCATTCAGCGGTCATTGATCATATG, the PBM binding z-score in assay [1] was 4.3; in assay [2], 3.25; in assay [3] it was 0.0512; in assay [4] it was -0.76; in assay [5], 0.303; in assay [6], -0.111. Further, the PBM binding z-score was -0.0854 in [7]; 0.0105 in assay [8]; 0.0285 in assay [9]; 1.2 in [10]; 1.85 in assay [11]; 1.97 in assay [12]. Further, the PBM binding z-score is 1.02 in [13]; -0.0941 in assay [14]; -0.0428 in assay [15]; 0.283 in assay [16]; 0.0718 in assay [17]; 0.166 in [18].
Consider ACTAGCAGGCCAAGTTTGGGTCACTCCAACAAAG, for which the PBM binding z-score in assay [1] is 0.7; in [2], 1.34; in [3], -0.265; in assay [4], -0.469; in [5], 0.235; in assay [6] it was 0.603. Also, the PBM binding z-score in assay [7] was -0.498; in assay [8] it was 1.4; in assay [9], -0.0686; in assay [10], 1.74; in [11] it was 2.33; in assay [12], 2.23. Further, the PBM binding z-score in assay [13] came to 1.55; in assay [14], 0.0144; in assay [15] it was 0.704; in assay [16], 2.47; in [17] it was 1.05; in assay [18], 0.157.
For ATCTAAAGGTCGAGGTGAGTATAGAGAAAGGGAA, the PBM binding z-score in assay [1] worked out at 0.937; in [2], 2.41; in assay [3], 1.38; in assay [4], 1.16; in assay [5] it was 2.16; in assay [6] it was 2.7. Moreover, the PBM binding z-score came to 1.07 in [7]; 3.32 in assay [8]; 1.18 in assay [9]; 4.33 in assay [10]; 3.3 in assay [11]; 4.54 in [12]. Moreover, the PBM binding z-score worked out at 4.69 in assay [13]; 1.33 in assay [14]; 4.82 in assay [15]; 3.09 in assay [16]; 1.31 in assay [17]; 0.632 in [18].

The values above are taken from the supplement of paper PMC6555819.
